FMDV antiviral = High Throughput Screening for Foot and Mouth Disease Virus Antivirals | Potency, µM (doses to about 57.9 µM), inactives show top-dose activity change, negative = inhibition, usual class: inhibitors | FMDV antiviral cell-based qHTS | 410,000 tested, 1.2% active; calls by dose curve; tested in HEK293T cells; note: read-out not given here; potency is the fitted concentration of half-maximal effect; nearly all actives have a fitted effect of over 45% in size
HCV inh = qHTS Assay for Inhibitors of Hepatitis C Virus (HCV); Potency, µM (top dose mostly 41.8 µM), without a hit: at the top dose activity change, negative = inhibition, actives largely listed as inhibitors; 340,000 tested, 3.4% active; AID 651820, 2012; Huh7.5.1 HCVcc-Cre infection, luciferase reporter, 44 h; active = well fitted inhibition curve with a large enough effect; inconclusive = small, poorly fitted or top-dose-only effect, or another doubt; inactive = no such curve, though single readings can be large or run the other way; note: potency is the fitted concentration of half-maximal effect
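After 44 h co-culture of compound, cells and HCVcc-Cre (~0.5 moi), substrate is added for 15 min at room temperature and luciferase measured over 15 sec. Cells were seeded at 1,000/well and pre-cultured 4 h.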
HCMV antiviral = qHTS Assay for inhibitors of the human cytomegalovirus (HCMV); HFF cells, HCMV-luciferase reporter, 72 h; hits give low values; 410,000 tested, 4.5% active; AID 1259415, 2018; activity change, negative = inhibition, % at 57.5 µM; in the data active = activity change below about -60%; inconclusive = no clear call, values can overlap the other calls; inactive = above about -39%
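After 16 h attachment at 37C, HFF cells received test compound and HCMV-luciferase (1 PFU/cell); reporter luminescence read 72 h later, data normalized against buffer-only and known inhibitor Salinomycin.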
Vaccinia mCherry = qHTS for Stage-Specific Inhibitors of Vaccinia Orthopoxvirus: mCherry Reporter Primary qHTS; Vaccinia virus mCherry reporter infection, fluorescence; Potency, µM (series often up to 36.5 µM), inactives show top-dose activity change, negative = inhibition, hits mostly inhibitors; 310,000 tested, 0.63% active; AID 720579, 2013; calls by dose curve; tested in A549 cells; note: potency is the fitted concentration of half-maximal effect; nearly all actives have a fitted effect of over 35% in size
Vaccinia Venus = qHTS for Stage-Specific Inhibitors of Vaccinia Orthopoxvirus: Venus Reporter Primary qHTS | Vaccinia virus Venus reporter expression, fluorescence | AID 720580, 2013 | Potency, µM (highest dose often 36.5 µM), for inactives: top-dose activity change, negative = inhibition, hits mostly inhibitors | 330,000 tested, 0.46% active; calls by dose curve; tested in A549 cells; note: potency is the fitted concentration of half-maximal effect; nearly all actives have a fitted effect of over 30% in size
Starred values were filed as active, the others as inactive; i = inactive; ? = inconclusive; nt = not tested or not shown; ! = not confirmed by another sample; [ ] = remark or other dose. Compounds with a hit are over-represented: about 7.3% of the library has one in this group of screens. % is set by controls: 0 for no effect and ±100 for the full control effect.

SMILES	FMDV antiviral	HCV inh	HCMV antiviral	Vaccinia mCherry	Vaccinia Venus
COC(=O)[C@@H]1[C@@H](CO)[C@@H]2Cn3c(ccc(Br)c3=O)[C@H]1N2S(=O)(=O)c1cccc(C)c1	nt	nt	-1.7	nt	nt
O=C(C#Cc1ccccc1)c1cccc([N+](=O)[O-])c1	25.1µM*	?	-24.1	i	-15.6%
CCS(=O)(=O)c1ncc(Cl)c(C(=O)Nc2ccc(S(=O)(=O)N(C)c3ccccc3)cc2)n1	22.4µM*	?	-100.9*	-28.1%	14.1µM*!
Nc1c(C(=O)Nc2nc3ccccc3s2)sc2nc(-c3cccs3)ccc12	-103.8%	?	nt	nt	nt
O=c1[nH]c(C2CCN(S(=O)(=O)c3ccc4c(c3)OCCO4)CC2)nc2c1nnn2Cc1c(F)cccc1Cl	0.0%	-5.8%	-74.9*	?	-21.0%
C=C1CC(COc2ccc3c(C)c(Cl)c(=O)oc3c2)(c2ccccc2)OC1=O (stereo unspecified)	22.4µM*	?	-98.3*	10µM*	11.2µM*
Cc1cccc(Cn2nnc3c(=O)[nH]c(C4CCCN(C(=O)c5ccc(C(C)(C)C)cc5)C4)nc32)c1 (stereo unspecified)	?	nt	-69.6*	-19.3%	-5.9%
CC(=O)c1c(C)[nH]c(C(=O)Nc2ccc(C)c(S(=O)(=O)Nc3ccc(C)cc3C)c2)c1C	-8.6%	25.1µM*	0.5	-5.0%	-9.3%
COC(=O)C1(C(F)(F)F)N=C(C(F)(F)F)Nc2ccc(Cl)cc21 (stereo unspecified)	-16.4%	23.1%	-102.1*	-12.8%	-9.0%
CC(C)N(Cc1nccn1C)C(=O)c1cc(COc2cccc(C(F)(F)F)c2)on1	-8.4%	?	-18.5	nt	nt
C[C@@H]1CCCCO[C@H](CN(C)C(=O)C2CCCCC2)[C@@H](C)CN([C@H](C)CO)C(=O)c2cc(NS(=O)(=O)c3cccs3)ccc2O1	nt	nt	0.0	nt	nt
O=C(CCn1c(=O)c2cccn2c2ccc(F)cc21)NCCc1ccccc1	-17.8%	10µM*	?	9.2%	-2.4%
CCN(c1ccccc1)S(=O)(=O)c1ccc(NC(=O)c2nc(S(C)(=O)=O)ncc2Cl)cc1	28.2µM*	?	-99.6*	?	?
OC(c1ccc(Cl)cc1)c1nnc(Nc2ccc(F)c(Cl)c2)s1 (stereo unspecified)	nt	nt	-63.3*	nt	nt
COc1ccc(/C=C/c2nc(C#N)c(N3CCC(C(N)=O)CC3)o2)cc1OC	-1.4%	nt	6.3	-18.1%	-9.2%
C=CCNc1nc(Cl)nc(Nc2ccccc2)n1	37.4%	-29.5%	-0.9	nt	nt
CO[C@H]1[C@H](NC(=O)c2ccco2)c2ccccc2C12CCN(Cc1cccn1-c1ccccn1)CC2	0.6%	nt	nt	-16.2%	-3.8%
CCN(c1ccccc1)S(=O)(=O)c1cc(NC(=O)Nc2ccccc2C#N)ccc1Cl	?	?	-68.5*	?	-29.4%
O=C(Cc1cccs1)N1CCC(c2nc3c(nnn3Cc3ccc(F)cc3)c(=O)[nH]2)CC1	-12.7%	12.6%	-95.4*	nt	nt
CCOc1ccc(NC(=O)C2CCCN(c3nnc(-n4c(C)ccc4C)s3)C2)cc1 (stereo unspecified)	-20.7%	nt	-16.9	-11.5%	-10.6%
CC(=O)n1cc(N(C(=O)CCl)c2ccc([N+](=O)[O-])cc2)c2ccccc21	10µM*	7.08µM*	?	-28.3%	-20.6%
Cc1ccc(S(=O)(=O)Nc2ccc3c4c(cccc24)CC3)c(C)c1	30.8%	-15.4%	-69.8*	?	-29.2%
COc1ccc(Nc2nc3[nH]c(=O)cc(O)c3s2)cc1	-3.1%	4.3%	-25.3	0.9%	4.9%
CC1CC[C@]2(CO)CC[C@]3(C)C(=CCC4[C@@]5(C)CCC(O)C(C)(C)C5CC[C@@]43C)C2C1C (stereo partly specified)	0.0%	nt	nt	-11.8%	-12.1%
OC(c1cccc(Cl)c1)c1nnc(Nc2cccc(Oc3ccccc3)c2)s1 (stereo unspecified)	nt	nt	-19.4	nt	nt
CCOC(=O)C(CN1CCCC1)c1ccccc1 (stereo unspecified)	-15.5%	15.7%	-24.1	i	-8.9%
COc1ccccc1N1CCN(c2nc(CNC(=O)c3ccc(C)c(C)c3)nc3ccccc23)CC1	2.3%	nt	nt	i	0.0%
COc1ccc(CN(C)CC(O)COc2ccc(C(=O)c3ccccc3)cc2)c(OC)c1OC (stereo unspecified)	-28.1%	?	-40.0	i	-18.9%
CCc1ccc(-n2nc(C)c3c(C)cc(=O)n(CC(=O)NCc4ccc(C)cc4)c32)cc1	2.3%	nt	21.3	-14.5%	9.1%
CCOC(=O)c1cccn1C1C(=O)N(Cc2ccc(Cl)nc2)c2ccc(F)cc21 (stereo unspecified)	nt	nt	8.5	nt	nt

Screening results (PubChem BioAssay)
